# Hit rate of the full screen: of about 5,500 compounds, about 2,000 (36%) were called active. Another 18% or so got no clear call; they are omitted. This is one part of the list. Unmarked numbers belong to inactive results. Rule as the data show it: active = normalized growth mostly below about 0.91 (no sharp cut-off); inconclusive = no clear call, values can overlap the other calls; inactive = mostly above about 0.92.
# Assay: chemical genetic growth profiling, strain panel (AID 1159580);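 also: tested at 20 µM; growth read once vehicle control cultures reached saturation at 30 °C; 1 = growth at the plate median or of vehicle wells; lower values mean less growth of the strain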
# Details: S. cerevisiae deletion strains, growth OD
smiles,measurement,setting,value
CS(=O)(=O)CCCCN=C=S,normalized growth,"locus YJL187C, strain SWE1 (second series), hits give low values",0.798 (active)
same,normalized growth,"locus YJR043C, strain POL32, hits give low values",0.567 (active)
same,normalized growth,"locus YJR066W, strain TOR1, hits give low values",0.716 (active)
same,normalized growth,"locus YKL009W, strain mrt4, hits give low values",0.82 (active)
same,normalized growth,"locus YKL068W, hits give low values",1.01
same,normalized growth,"locus YKL085W, strain MDH1 (second series), hits give low values",1
same,normalized growth,"locus YKL085W, strain MDH1, hits give low values",1
same,normalized growth,"locus YKL160W, strain elf1, hits give low values",0.7 (active)
same,normalized growth,"locus YKR001C, strain vps1, hits give low values",0.582 (active)
same,normalized growth,"locus YKR026C, strain gcn3, hits give low values",0.866 (active)
same,normalized growth,"locus YKR091W, strain srl3, hits give low values",0.877 (active)
same,normalized growth,"locus YLL001W, strain dnm1, hits give low values",0.596 (active)
same,normalized growth,"locus YLL026W, hits give low values",0.65 (active)
same,normalized growth,"locus YLL041C, strain sdh2, hits give low values",0.801 (active)
same,normalized growth,"locus YLR027C, strain aat2, hits give low values",0.569 (active)
same,normalized growth,"locus YLR039C, strain RIC1, hits give low values",0.758
same,normalized growth,"locus YLR058C, strain SHM2, hits give low values",0.801 (active)
same,normalized growth,"locus YLR102C, strain apc9, hits give low values",0.983
same,normalized growth,"locus YLR113W, strain HOG1, hits give low values",0.819 (active)
same,normalized growth,"locus YLR221C, strain rsa3, hits give low values",0.483 (active)
same,normalized growth,"locus YLR258W, strain gsy2, hits give low values",0.735 (active)
same,normalized growth,"locus YLR262C, strain YPT6 (second series), hits give low values",0.826 (active)
same,normalized growth,"locus YLR262C, strain YPT6, hits give low values",0.797
same,normalized growth,"locus YLR268W, strain sec22, hits give low values",0.669 (active)
same,normalized growth,"locus YLR320W, strain mms22, hits give low values",0.502 (active)
same,normalized growth,"locus YLR330W, strain CHS5, hits give low values",0.822 (active)
same,normalized growth,"locus YLR342W, strain FKS1 (second series), hits give low values",0.813
same,normalized growth,"locus YLR342W, strain FKS1, hits give low values",0.889 (active)
same,normalized growth,"locus YLR357W, strain rsc2, hits give low values",0.98
same,normalized growth,"locus YLR370C, strain arc18, hits give low values",0.766 (active)
same,normalized growth,"locus YLR371W, strain rom2, hits give low values",0.595 (active)
same,normalized growth,"locus YLR384C, strain iki3, hits give low values",0.658 (active)
same,normalized growth,"locus YLR418C, strain cdc73, hits give low values",0.645 (active)
same,normalized growth,"locus YML016C, strain PPZ1, hits give low values",0.842 (active)
same,normalized growth,"locus YML032C, strain rad52, hits give low values",0.801 (active)
same,normalized growth,"locus YML120C, strain ndi1, hits give low values",0.666 (active)
same,normalized growth,"locus YML124C, strain tub3, hits give low values",0.901 (active)
same,normalized growth,"locus YMR058W, strain fet3, hits give low values",0.559 (active)
same,normalized growth,"locus YMR078C, strain ctf18, hits give low values",0.965
same,normalized growth,"locus YMR125W, strain sto1, hits give low values",0.947
same,normalized growth,"locus YMR129W, hits give low values",0.798 (active)
same,normalized growth,"locus YMR205C, strain PFK2, hits give low values",0.732 (active)
same,normalized growth,"locus YMR223W, strain ubp8, hits give low values",0.735 (active)
same,normalized growth,"locus YMR231W, strain pep5, hits give low values",0.522 (active)
same,normalized growth,"locus YMR307W, strain GAS1, hits give low values",0.734
same,normalized growth,"locus YNL067W, strain RPL9B, hits give low values",0.779 (active)
same,normalized growth,"locus YNL071W, strain lat1, hits give low values",0.538 (active)
same,normalized growth,"locus YNL183C, strain NPR1, hits give low values",0.623 (active)
same,normalized growth,"locus YNL209W, strain ssb2, hits give low values",0.628 (active)
same,normalized growth,"locus YNL233W, strain BNI4, hits give low values",0.767 (active)
same,normalized growth,"locus YNL248C, strain rpa49, hits give low values",0.493 (active)
same,normalized growth,"locus YNL250W, strain rad50, hits give low values",0.884 (active)
same,normalized growth,"locus YNL271C, strain bni1, hits give low values",0.887 (active)
same,normalized growth,"locus YNL298W, strain CLA4, hits give low values",0.906 (active)
same,normalized growth,"locus YNL307C, strain MCK1, hits give low values",0.575 (active)
same,normalized growth,"locus YNL322C, strain KRE1 (second series), hits give low values",0.711 (active)
same,normalized growth,"locus YNR049C, strain mso1, hits give low values",0.908 (active)
same,normalized growth,"locus YNR052C, strain pop2, hits give low values",0.821 (active)
same,normalized growth,"locus YOL012C, strain htz1",0.428
same,normalized growth,"locus YOL147C, strain pex11, hits give low values",0.827 (active)
same,normalized growth,"locus YOR001W, strain rrp6, hits give low values",0.643 (active)
same,normalized growth,"locus YOR061W, strain CKA2, hits give low values",0.936
same,normalized growth,"locus YOR069W, strain VPS5, hits give low values",0.891 (active)
same,normalized growth,"locus YOR070C, strain gyp1, hits give low values",0.645 (active)
same,normalized growth,"locus YOR080W, strain dia2, hits give low values",0.966
same,normalized growth,"locus YOR083W, strain WHI5, hits give low values",0.554 (active)
same,normalized growth,"locus YOR106W, strain vam3, hits give low values",0.359 (active)
same,normalized growth,"locus YOR136W, strain idh2, hits give low values",0.865 (active)
same,normalized growth,"locus YOR144C, strain elg1, hits give low values",0.932 (active)
same,normalized growth,"locus YOR184W, strain ser1, hits give low values",0.679 (active)
same,normalized growth,"locus YOR231W, strain MKK1, hits give low values",0.684 (active)
same,normalized growth,"locus YOR265W, strain rbl2, hits give low values",0.756 (active)
same,normalized growth,"locus YOR270C, strain vph1, hits give low values",0.352 (active)
same,normalized growth,"locus YOR290C, strain snf2, hits give low values",0.685 (active)
same,normalized growth,"locus YOR316C, strain cot1, hits give low values",0.921 (active)
same,normalized growth,"locus YPL051W, strain arl3, hits give low values",0.583 (active)
same,normalized growth,"locus YPL078C, strain atp4, hits give low values",0.562 (active)
same,normalized growth,"locus YPL106C, strain sse1, hits give low values",0.808 (active)
same,normalized growth,"locus YPL240C, strain hsp82, hits give low values",0.752 (active)
same,normalized growth,"locus YPL256C, strain CLN2, hits give low values",0.822 (active)
same,normalized growth,"locus YPR119W, strain clb2, hits give low values",1
same,normalized growth,"locus YPR141C, strain kar3, hits give low values",0.981
same,normalized growth,"locus YPR163C, strain tif3, hits give low values",0.854 (active)
same,normalized growth,"locus YPR167C, strain met16, hits give low values",0.904 (active)
same,normalized growth,"strain wtn01, hits give low values",0.652 (active)

# From PubChem BioAssay AID1159580 (chemical genetic matrix, 2015)
